From PubChem BioAssay (Tox21)
Values joined by “and” are separate entries in the source; they are usually repeats but may differ in a detail not shown here. Equal entries are not always repeated. Results filed as inconclusive are left out. A call without a number means that no potency is given here. More than one record can exist for a structure, and the calls need not agree. Active and inactive are the calls of the source. Unless noted, calls follow the shape of the dose curve; as a rule, active = well fitted curve in the direction sought with a large enough effect in the repeat runs; inconclusive = weak or mixed curves; inactive = no such curve, though single readings can be large; an effect the other way counts as inactive or inconclusive.

Key:
[1] = qHTS assay to identify small molecule antagonists of the estrogen related receptor (ERR) signaling pathway from Tox21 library - cell viability counter screen (AID 1224834); also: nearly all actives have a fitted effect of over 30% in size
How it was run: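 ERR reporter cells, 2,000 per well, rested 6 h, then exposed to compound in DMSO for 17.5 hours at 37 C. Viability read as fluorescence after 30 min with CellTiter-Fluor.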

[2] = target: Luciferin 4-monooxygenase (Photinus pyralis) (UniProt P08659); experiment: qHTS assay to identify small molecule inhibitors of firefly luciferase (AID 1224835); also: nearly all actives have a fitted effect of over 25% in size
Sequence of Luciferin 4-monooxygenase (Photinus pyralis) (P08659 whole entry, looked up): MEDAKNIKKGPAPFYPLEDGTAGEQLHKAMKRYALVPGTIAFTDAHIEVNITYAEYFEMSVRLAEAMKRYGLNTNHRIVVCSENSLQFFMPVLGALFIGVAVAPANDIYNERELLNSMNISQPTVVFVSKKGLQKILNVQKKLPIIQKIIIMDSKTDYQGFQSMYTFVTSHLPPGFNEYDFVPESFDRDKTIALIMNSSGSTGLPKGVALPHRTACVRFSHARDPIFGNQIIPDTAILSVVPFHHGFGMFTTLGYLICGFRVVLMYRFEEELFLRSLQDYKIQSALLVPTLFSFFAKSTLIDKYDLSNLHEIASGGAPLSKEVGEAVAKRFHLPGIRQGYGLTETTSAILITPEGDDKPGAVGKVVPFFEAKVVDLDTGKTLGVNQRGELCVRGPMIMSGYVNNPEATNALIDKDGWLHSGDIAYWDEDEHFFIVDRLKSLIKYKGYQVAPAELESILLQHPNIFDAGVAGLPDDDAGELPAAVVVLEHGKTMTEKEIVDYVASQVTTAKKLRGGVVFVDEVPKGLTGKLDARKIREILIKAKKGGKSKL
How it was run: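 Biochemical qHTS: compounds run as interplate titrations against purified firefly enzyme, with D-luciferin and ATP each at its KM concentration. Light output recorded by CCD imaging.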

[3] = qHTS assay to identify small molecule agonists of the constitutive androstane receptor (CAR) signaling pathway - cell viability counter screen (AID 1224836); also: nearly all actives have a fitted effect of over 45% in size
How it was run: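 23 h treatment, 37 C, 5% CO2. Cell line: HepG2 stably expressing hCAR with a CYP2B6-2.2kb construct. Co-treatment: PK11195, 0.75 uM final. Read-out: CellTiter-Fluor fluorescence intensity.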

[4] = qHTS assay to identify small molecule antagonists of the constitutive androstane receptor (CAR) signaling pathway - cell viability counter screen (AID 1224837); also: nearly all actives have a fitted effect of over 45% in size
How it was run: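 HepG2 cells stably carrying hCAR and CYP2B6-2.2kb reporter, stimulated with 50 nM CITCO and compounds at 15 concentrations for 23 h at 37 C. Viability measured by CellTiter-Fluor fluorescence.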

[5] = target: Nuclear receptor subfamily 1 group I member 3 (Homo sapiens) (UniProt Q14994); experiment: qHTS assay to identify small molecule antagonists of the constitutive androstane receptor (CAR) signaling pathway (AID 1224838); also: nearly all actives have a fitted effect of over 40% in size
Sequence of Nuclear receptor subfamily 1 group I member 3 (Homo sapiens) (Q14994 whole entry, looked up): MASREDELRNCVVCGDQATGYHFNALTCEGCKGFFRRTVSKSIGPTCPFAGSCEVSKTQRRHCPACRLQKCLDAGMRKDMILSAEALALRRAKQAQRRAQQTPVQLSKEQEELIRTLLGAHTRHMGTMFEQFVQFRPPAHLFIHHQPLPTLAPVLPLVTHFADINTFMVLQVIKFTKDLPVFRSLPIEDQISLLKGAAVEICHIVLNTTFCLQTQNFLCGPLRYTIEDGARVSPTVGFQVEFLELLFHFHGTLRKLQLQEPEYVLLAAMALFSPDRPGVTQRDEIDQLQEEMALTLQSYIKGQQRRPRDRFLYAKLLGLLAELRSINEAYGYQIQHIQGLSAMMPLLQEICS
How it was run: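 HepG2 cells stably carrying hCAR and a CYP2B6-2.2kb luciferase reporter, seeded 4 hrs before compound (15 concentrations). Stimulated with 50 nM CITCO for 24 hr at 37 C. ONE-Glo luminescence read after 30 min at room temperature.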

[6] = target: Nuclear receptor subfamily 1 group I member 3 (Homo sapiens) (UniProt Q14994); experiment: qHTS assay to identify small molecule agonists of the constitutive androstane receptor (CAR) signaling pathway (AID 1224839); also: nearly all actives have a fitted effect of over 15% in size
How it was run: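 Compounds tested at 15 concentrations on HepG2 cells stably harbouring hCAR and CYP2B6-2.2kb reporter constructs, co-treated with PK11195 (0.75 uM final), 24 h at 37 C; luminescent reporter signal quantified.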

[7] = qHTS assay to identify small molecule antagonists of the estrogen related receptor signaling pathway with the pleiotropic PPARgamma coactivator (PGC) from Tox21 10K library - cell viability counter screen (AID 1224840; active = well fitted cell-killing curve with a large enough effect in the repeat runs, not every such curve was filed as active; also: nearly all actives have a fitted effect of over 40% in size)
How it was run: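 PGC/ERR cells (2,000/well) plated 6 h, then compound-treated for 17.5 h at 37 C. Viability measured by CellTiter-Fluor fluorescence after 30 min at 37 C, multiplexed with the pathway assay.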

[8] = target: Thyrotropin receptor (Homo sapiens) (UniProt P16473); experiment: qHTS assay to identify small molecule agonists of the thyroid stimulating hormone receptor (TSHR) signaling pathway (AID 1224843; calls by dose curve; also: nearly all actives have a fitted effect of over 45% in size)
Sequence of Thyrotropin receptor (Homo sapiens) (P16473 whole entry, looked up): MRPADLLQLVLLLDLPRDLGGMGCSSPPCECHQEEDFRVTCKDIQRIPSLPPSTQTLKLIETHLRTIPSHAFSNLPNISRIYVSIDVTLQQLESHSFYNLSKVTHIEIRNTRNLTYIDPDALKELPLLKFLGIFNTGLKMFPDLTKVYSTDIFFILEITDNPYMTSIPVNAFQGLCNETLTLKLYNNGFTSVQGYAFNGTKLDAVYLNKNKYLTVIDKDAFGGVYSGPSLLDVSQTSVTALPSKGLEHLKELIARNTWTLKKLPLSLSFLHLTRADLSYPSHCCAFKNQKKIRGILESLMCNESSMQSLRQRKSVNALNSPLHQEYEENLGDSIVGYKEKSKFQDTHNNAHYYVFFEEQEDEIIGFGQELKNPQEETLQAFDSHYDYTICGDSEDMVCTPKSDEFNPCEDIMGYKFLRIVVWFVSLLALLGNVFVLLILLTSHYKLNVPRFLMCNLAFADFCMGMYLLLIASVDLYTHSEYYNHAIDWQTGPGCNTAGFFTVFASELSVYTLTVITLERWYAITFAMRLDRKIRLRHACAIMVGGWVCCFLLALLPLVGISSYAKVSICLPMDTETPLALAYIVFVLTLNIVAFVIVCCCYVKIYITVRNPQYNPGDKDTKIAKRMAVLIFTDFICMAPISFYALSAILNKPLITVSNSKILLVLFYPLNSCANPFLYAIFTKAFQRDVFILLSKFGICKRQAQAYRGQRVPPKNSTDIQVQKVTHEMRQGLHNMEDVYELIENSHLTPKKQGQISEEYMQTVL
How it was run: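 TSHR-HEK293 cells in agonist mode, 30 min room-temperature step, then cAMP measured by competitive HTRF (cAMP-d2 with anti-cAMP cryptate) after 1 h at room temperature. Tested at 15 concentrations in triplicate.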

[9] = qHTS assay to identify small molecule antagonists of the estrogen related receptor signaling pathway with the pleiotropic PPARgamma coactivator (PGC) from Tox21 10K library (AID 1224841; call rule not given here; also: actives are mostly falling curves and most rising ones were filed inactive; nearly all actives have a fitted effect of over 50% in size)
How it was run: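 PGC/ERR cell line, 2,000 cells/well, pre-incubated 6 hours at 37 C, then exposed to compounds for 18 hours at 37 C; luciferase read with One-Glo luminescence after 30 min at room temperature.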

[10] = qHTS assay to identify small molecule agonists of the estrogen related receptor signaling pathway with the pleiotropic PPARgamma coactivator (PGC) from Tox21 10K library (AID 1224842); also: nearly all actives have a fitted effect of over 15% in size
How it was run: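 PGC/ERR reporter cell line, 2,000 cells per well, incubated 6 h at 37 C before 23 nL compound in DMSO was added. After 18 h at 37 C, One-Glo luminescence read following 30 min at room temperature.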
Potency is read from the fitted curve at half-maximal effect.

Compound	Potency [1]	Potency [2]	Potency [3]	Potency [4]	Potency [5]	Potency [6]	Potency [7]	Potency [8]	Potency [9]	Potency [10]
C=C(C)C#N	inactive	inactive	inactive	inactive	inactive	inactive	inactive	inactive	–	–
CS(=O)(=O)NC(=O)c1cc(Oc2ccc(C(F)(F)F)cc2Cl)ccc1[N+](=O)[O-]	inactive	inactive	inactive	inactive	inactive	–	inactive	inactive	–	–
C[C@]12CCC(=O)C=C1CC[C@@H]1[C@@H]2CC[C@@]2(C)[C@H]1CC[C@]2(C)O	inactive	inactive	inactive	inactive	inactive	inactive	–	inactive	–	–
CNC(=O)Oc1cccc2c1OC(C)(C)C2	inactive	inactive	inactive	inactive	inactive	inactive	–	inactive	inactive	inactive
CCNCC	inactive	inactive	inactive	inactive	–	–	inactive	inactive	inactive	inactive
CC(O)CN(CC(C)O)CC(C)O (configuration not stated)	inactive	inactive	inactive	inactive	inactive	inactive	inactive	inactive	–	–
CSc1nc(NC(C)C)nc(NC(C)C)n1	inactive	inactive	inactive	inactive	inactive	–	–	–	inactive	inactive
C=CC(Cl)CCl (configuration not stated)	inactive	inactive	inactive	inactive	inactive	inactive	inactive	inactive	–	–
CC(C)(O)C#N	inactive	inactive	inactive	inactive	inactive	inactive	inactive	inactive	–	–
Nc1ncn[nH]1	inactive	inactive	inactive	inactive	inactive	inactive	–	inactive	–	–
CCCCOC(=O)COC(=O)c1ccccc1C(=O)OCCCC	inactive	12.6 µM (active) and 35.6 µM (active)	inactive	inactive	inactive	inactive	–	–	inactive	inactive
CCCCCCCCCCCCCl	inactive	inactive	inactive	inactive	–	–	inactive	inactive	–	–
C[N+](C)(C)C	inactive	inactive	inactive	inactive	inactive	inactive	–	inactive	–	–
CC1CC(=O)O1 (configuration not stated)	inactive	inactive	inactive	inactive	–	–	–	inactive	–	–
CNC(=S)S	inactive	inactive	inactive	inactive	inactive	inactive	–	inactive	–	–
CC(C)COC(=O)c1ccccc1C(=O)OCC(C)C	inactive	inactive	inactive	inactive	–	–	inactive	inactive	–	–
Clc1cccc(C(Cl)(Cl)Cl)n1	inactive	inactive	inactive	inactive	–	–	–	–	–	–
CCOS(=O)(=O)OCC	54.5 µM (active) and inactive	inactive	inactive	inactive	inactive	inactive	inactive	inactive	–	–
O=C(O)CF	inactive	inactive	inactive	inactive	–	–	inactive	inactive	–	–
CC(C)=CC1C(C(=O)OCN2C(=O)C3=C(CCCC3)C2=O)C1(C)C (configuration not stated)	inactive	inactive	inactive	inactive	–	–	–	–	–	inactive
Nc1ccc2ccccc2c1	inactive	inactive	inactive	inactive	inactive	52.6 µM (active) and 48.6 µM (active)	–	–	inactive	inactive
O=NN(c1ccccc1)c1ccccc1	inactive	inactive	inactive	inactive	–	–	–	inactive	–	–
CC1(C)Cc2cccc(O)c2O1	inactive	inactive	inactive	inactive	inactive	inactive	inactive	inactive	–	–
Cc1ccc(N=CN(C)C=Nc2ccc(C)cc2C)c(C)c1	inactive	inactive	inactive	inactive	inactive	inactive	inactive	inactive	–	–
ClCC(Cl)CCl	inactive	inactive	inactive	inactive	inactive	inactive	inactive	inactive	inactive	inactive
O=S(=O)(O)C(F)(F)C(F)(F)C(F)(F)C(F)(F)C(F)(F)C(F)(F)C(F)(F)C(F)(F)F	inactive	75.8 µM (active) and 71 µM (active)	inactive	inactive	–	–	inactive	inactive	inactive and 5.45 µM (active)	inactive
NN=C(N)N	inactive	inactive	inactive	inactive	–	–	inactive	–	–	–

Compound	Potency [1]	Potency [2]	Potency [3]	Potency [4]	Potency [5]	Potency [6]	Potency [7]	Potency [8]	Potency [9]	Potency [10]
CCCCOCC1CO1 (configuration not stated)	inactive	inactive	inactive	inactive	inactive	inactive	inactive	inactive	inactive	inactive
COc1ccc(O)c(C(C)(C)C)c1	inactive	inactive	inactive	inactive	inactive	inactive	inactive	–	–	–
OC(c1ccc(Cl)cc1)(c1cncnc1)c1ccccc1Cl (configuration not stated)	27.8 µM (active) and 43.3 µM (active)	81.1 µM (active) and inactive	inactive	55.4 µM (active)	62.2 µM (active) and inactive	inactive	–	–	24.8 µM (active) and inactive	inactive
ClCc1ccccn1	inactive	inactive	inactive	inactive	inactive	inactive	inactive	inactive	–	–
CCCCCCCCCc1ccc(O)cc1	61.8 µM (active)	inactive	inactive	inactive	inactive	–	–	inactive	–	–
CCNc1nc(Cl)nc(NC(C)(C)C#N)n1	inactive	inactive	inactive	inactive	inactive	inactive	inactive	inactive	–	–
CCOP(=S)(OCC)SCSC(C)(C)C	inactive	inactive	inactive	inactive	inactive	inactive	inactive	inactive	–	–
O=NN1CCOCC1	inactive	inactive	inactive	inactive	–	–	inactive	inactive	–	–
Cn1c(-c2ccccc2)cc(-c2ccccc2)[n+]1C	inactive	inactive	inactive	inactive	inactive	inactive	inactive	inactive	8.62 µM (active) and 27.3 µM (active)	inactive
CC[n+]1c(-c2ccccc2)c2cc(N)ccc2c2ccc(N)cc21	24.2 µM (active) and 6.68 µM (active)	inactive	48.3 µM (active)	30.5 µM (active)	21.6 µM (active) and 13.3 µM (active)	inactive	–	–	–	–
CCCCCCCCCC(CC)c1ccc(S(=O)(=O)O)cc1 (configuration not stated)	–	inactive	inactive	inactive	–	–	–	–	–	–
CNC(=O)CSP(=S)(OC)OC	inactive	–	–	inactive	inactive	inactive	–	inactive	–	–
CCOP(=S)(OCC)OP(=S)(OCC)OCC	inactive	–	–	inactive	inactive	inactive	–	inactive	inactive	inactive
Clc1cccc(Cl)c1	inactive	inactive	–	inactive	inactive	inactive	inactive	inactive	inactive	inactive
Cl	inactive	–	inactive	inactive	–	–	–	–	–	–
Cc1cccc(N=Nc2ccc(N(C)C)cc2)c1	27.3 µM (active)	456 nM (active) and 894 nM (active)	78.3 µM (active)	–	inactive	2.78 µM (active) and 3.06 µM (active)	–	–	inactive	1.56 µM (active) and 2.73 µM (active)
C=CC(=O)OCC(CC)(COC(=O)C=C)COC(=O)C=C	15.8 µM (active) and 17.2 µM (active)	inactive	–	28 µM (active) and 19.3 µM (active)	28 µM (active) and 21.7 µM (active)	inactive	8.87 µM (active) and 12.2 µM (active)	11.2 µM (active) and 15.4 µM (active)	17.7 µM (active) and 21.7 µM (active)	inactive
CCC[CH2][Sn]([Cl])([Cl])[CH2]CCC	981 nM (active) and 1.09 µM (active)	–	0.874 µM (active)	874 nM (active) and 864 nM (active)	552 nM (active) and 686 nM (active)	inactive	–	–	196 nM (active) and 96.9 nM (active)	inactive
CCC1(c2ccc(N)cc2)CCC(=O)NC1=O (configuration not stated)	inactive	inactive	–	inactive	–	–	–	–	inactive	inactive
O=P(OCCCl)(OCCCl)OCCCl	inactive	inactive	–	inactive	inactive	inactive	inactive	–	4.81 µM (active) and inactive	inactive
Cc1ccc([N+](=O)[O-])cc1	inactive	inactive	–	inactive	inactive	inactive	inactive	inactive	–	–
CC(C)Nc1ccc(Nc2ccccc2)cc1	27.2 µM (active) and 61.1 µM (active)	31.6 µM (active) and 35.6 µM (active)	–	54.3 µM (active)	inactive	13.6 µM (active) and 27.3 µM (active)	43.1 µM (active)	–	54.3 µM (active) and inactive	inactive and 19.3 µM (active)
O=C1C(Cl)=C(Cl)C(=O)c2ccccc21	61.3 µM (active) and 54.5 µM (active)	5.66 µM (active) and 5.64 µM (active)	–	inactive	–	–	inactive	–	34.5 µM (active) and 19.3 µM (active)	inactive
C[N+](C)(C)CC(=O)[O-]	inactive	inactive	–	inactive	–	–	–	–	–	–
CCCCSP(=O)(SCCCC)SCCCC	inactive	inactive	–	inactive	inactive	23.8 µM (active) and 8.63 µM (active)	inactive	–	–	–
Clc1ccc(C(Cl)(Cl)Cl)cc1	inactive	inactive	–	inactive	–	–	–	inactive	inactive	inactive
CCC[CH2][Sn]([Cl])([CH2]CCC)[CH2]CCC	2.17 µM (active) and 1.22 µM (active)	31.8 µM (active) and 39.9 µM (active)	–	1.54 µM (active) and 686 nM (active)	244 nM (active) and 386 nM (active)	inactive	–	–	–	–
